This note sets out measurements from PubChem BioAssay (EPA / NIEHS).

“And” between values parts separate entries of the source, which are not always exact repeats. Equal entries are not always repeated. A structure can be active in one record and inactive in another. The source made the active and inactive calls. The calls were made as follows: active = hit-call score of the fitted dose curve at least 0.9, where 1 is the maximum; inactive = score below 0.9.

Read-out in this test: Macrophage colony-stimulating factor (MCSF), CSF1 (gene 1435)
As to the kind of experiment: BSK_hDFCGF_MCSF: BioMAP Diversity Plus: hDFCGF Assay for Macrophage colony-stimulating factor (MCSF) Biomarker Activity (AID 2283060). To be noted: primary human foreskin fibroblasts; actives raise or lower the signal. As for the experimental part:
BSK_hDFCGF is a cell-based, multiplexed-readout assay that uses foreskin fibroblast, a human skin primary cell, with measurements taken at 24 hours after chemical dosing in a 96-well plate.BSK_hDFCGF_MCSF is an assay component measured in the BSK_hDFCGF assay. It measures M-CSF antibody related to regulation of gene expression using ELISA technology.Data from the assay component BSK_hDFCGF_MCSF was analyzed into 1 assay endpoint. This assay endpoint, BSK_hDFCGF_MCSF, was analyzed with bidirectional fitting relative to DMSO as the negative control and baseline of activity. Using a type of binding reporter, gain or loss-of-signal activity can be used to understand changes in the signaling as they relate to the gene CSF1. Furthermore, this assay endpoint can be referred to as a primary readout, because this assay has produced multiple assay endpoints where this one serves a signaling function. To generalize the intended target to other relatable targets, this assay endpoint is annotated to the cytokine intended target family, where the subfamily is colony stimulating factor.
The levels of cell surface (or secreted, indicated by the prefix "s") biomarker endpoints were measured by ELISA. Overt cytotoxicity to cells in confluent adherent cultures (all systems other than the BT system) was assessed by measuring total protein levels using sulforhodamine B (SRB) staining in parallel cultures at the time of biomarker measurements, indicated as SRB endpoints. For proliferation assays for adherent cell types, individual cell types are cultured at sub-confluence and relative cell numbers quantified by SRB staining at time points optimized for each system (48 h: 3C and CASM3C systems; 72 h: BT and HDF3CGF systems; 96 h: SAg system). SRB was performed by staining cells with 0.1% SRB after fixation with 10% TCA and reading wells at 560 nm.Viability and proliferation of PBMC (T cells) was quantified by Alamar Blue reduction for the SAg and BT systems. For PBMC viability (referred to as PBMC Cytotoxicity within the assay endpoint names), cells were plated (75,000/well in a 96-well plate) and then chemical samples added for 1 h before addition of activators, SEB and TSST-1 (20 ng/mL final concentration each). Cells were incubated for 90 h. Then, Alamar Blue (20 uL/well) (Invitrogen, Cat DAL1100) was added for 6 h, and the plates were read with a fluorescence microplate reader at 546/580 nm (excitation/emission). For PBMC proliferation, cells were plated and activated as above but incubated for only 16 h prior to addition of Alamar Blue. Plates were read after 6 h.
Consider `Oc1c(Cl)cc(Cl)c(Cl)c1Cc1c(O)c(Cl)cc(Cl)c1Cl`, for which the AC50 is 1.58 µM (active).

As to `C1=CC2C3C=CC(C3)C2C1` (stereo not given), the result was inactive.

Consider `IC(I)I`, for which the outcome was inactive.

As to `CCN(CC)C(=O)N(CC)CC`, the result was inactive.

In the case of `Cc1cc(CCC(=O)OCCOCCOCCOC(=O)CCc2cc(C)c(O)c(C(C)(C)C)c2)cc(C(C)(C)C)c1O`, the result was inactive.

Regarding `CCOC(=O)C(C#N)=C(c1ccccc1)c1ccccc1`, the AC50 was 23.3 µM (active) and the result was inactive.

As for `CC1(C)CCC[C@]2(C)[C@H]3CCO[C@]3(C)CC[C@@H]12`, the AC50 was 36.6 µM (active) and 30.8 µM (active).

Consider `C=C(C)C(=O)OCC(CC)(COC(=O)C(=C)C)COC(=O)C(=C)C`, for which the AC50 is 23.4 µM (active).

Consider `Clc1cc(Cl)c(-c2c(Cl)c(Cl)cc(Cl)c2Cl)cc1Cl`, for which the AC50 was 8.48 µM (active).

With `CC(C=O)Cc1ccc(C(C)(C)C)cc1` (stereo not given), the AC50 was 29.5 µM (active).

Regarding `O=C1OC2(c3ccccc31)c1ccc(O)c(Br)c1Oc1c2ccc(O)c1Br`, the AC50 was 20 µM (active).

For the compound `O=C(Nc1ccc2c(O)c(N=Nc3ccc(N=Nc4ccc(S(=O)(=O)O)cc4)cc3)c(S(=O)(=O)O)cc2c1)c1ccccc1`, the AC50 is 30.8 µM (active) and 29.3 µM (active).

In the case of `C=C(C)C(=O)OCCOCCOCCOCCOC(=O)C(=C)C`, the result was inactive.

With `CCCCCCCCCCCCCCCC(=O)OC/C=C(C)/C=C/C=C(C)/C=C/C1=C(C)CCCC1(C)C`, the AC50 is 24.7 µM (active).

Take `CC(C)(N=C=O)c1cccc(C(C)(C)N=C=O)c1`: the outcome was inactive.

`COc1ccc(OC)c(N=Nc2c(O)ccc3ccccc23)c1`: the AC50 is 5.74 µM (active).

Take `CSCCC=O`: the result was inactive.

Take `CN(C)C(=O)Nc1ccc(Oc2ccc(Cl)cc2)cc1`: the outcome was inactive.

As for `CN(C)C(=S)SC(=S)N(C)C`, the AC50 was 31.4 µM (active).

On to `c1ccc(Oc2ccccc2)cc1`, for which the outcome was inactive.

`CC(=O)Nc1ccc(C(=O)CCl)cc1`: the AC50 is 8.76 µM (active).

In the case of `CS(=O)(=O)c1ccc(C2=C(c3ccccc3)C(=O)OC2)cc1`, the outcome was inactive.

`c1ccc2cc(Nc3ccc(Nc4ccc5ccccc5c4)cc3)ccc2c1`: the outcome was inactive.

Regarding `C[C@@H]1CCN(C(=O)[C@H](CCCN=C(N)N)NS(=O)(=O)c2cccc3c2NC[C@H](C)C3)[C@@H](C(=O)O)C1`, the outcome was inactive.

With `O=CN1CCOCC1`, the outcome was inactive.

Regarding `C=C(C)C(=O)OCCOCCOCCOC(=O)C(=C)C`, the AC50 was 0.0819 µM (active).

Turning to `CC(CN=Cc1ccccc1O)N=Cc1ccccc1O` (stereo not given), the outcome was inactive.

On to `O=C1OC[C@H](Cc2cccc(O)c2)[C@H]1Cc1cccc(O)c1`, for which the result was inactive.

Take `CC1(C)C2=CCCC(C)(C)[C@]23CC[C@H]1C3`: the AC50 is 30.2 µM (active).

With `CN(c1nccc(=O)[nH]1)C1CCN(c2nc3ccccc3n2Cc2ccc(F)cc2)CC1`, the result was inactive.

Take `c1ccc(CCc2ccccc2)cc1`: the AC50 is 30.5 µM (active).

For the compound `C=CC(C)(O)CCC=C(C)C` (stereo not given), the result was inactive.

Take `C=C(C)[C@H]1CC=C(C)C(=O)C1`: the outcome was inactive.

For `CCCCOC(=O)CCCCCCCC(=O)OCCCC`, the result was inactive.

Consider `CCCCCCC(CO)CCCC` (stereo not given), for which the concentration at half-maximal activity (AC50) was 33.8 µM (active) and 30.2 µM (active).

Regarding `CC(=O)C1(C)CC2=C(CCCC2(C)C)CC1C` (stereo not given), the AC50 was 10.9 µM (active).

For the compound `CC(C)(C)CC(C)(C)c1ccc(OCCOCC[N+](C)(C)Cc2ccccc2)cc1`, the AC50 is 6.64 µM (active).

Regarding `CCCCCC(C=O)=Cc1ccccc1`, the outcome was inactive.

In the case of `CC=Cc1ccc(OCC)c(O)c1`, the result was inactive.
